{
  "source": "PubChem BioAssay AID720549",
  "about": "(National Center for Advancing Translational Sciences (NCATS), 2013)",
  "note": "“And” between values parts separate entries of the source, which are not always exact repeats. Equal values may be shown once. Results filed as inconclusive are left out. Where a call stands in place of a potency, no number is given. Where a structure was tested more than once in an assay, its records may differ in their call. The source made the active and inactive calls. The call rests on the fitted dose curve; in most records, active means well fitted inhibition curve with a large enough effect; inconclusive means small, poorly fitted or top-dose-only effect; inactive means flat fitted curve, though single readings scatter.",
  "data": [
    {"molecular_target": "RecQ-like DNA helicase BLM (Homo sapiens) (UniProt P54132)", "sequence (P54132 whole entry, looked up)": "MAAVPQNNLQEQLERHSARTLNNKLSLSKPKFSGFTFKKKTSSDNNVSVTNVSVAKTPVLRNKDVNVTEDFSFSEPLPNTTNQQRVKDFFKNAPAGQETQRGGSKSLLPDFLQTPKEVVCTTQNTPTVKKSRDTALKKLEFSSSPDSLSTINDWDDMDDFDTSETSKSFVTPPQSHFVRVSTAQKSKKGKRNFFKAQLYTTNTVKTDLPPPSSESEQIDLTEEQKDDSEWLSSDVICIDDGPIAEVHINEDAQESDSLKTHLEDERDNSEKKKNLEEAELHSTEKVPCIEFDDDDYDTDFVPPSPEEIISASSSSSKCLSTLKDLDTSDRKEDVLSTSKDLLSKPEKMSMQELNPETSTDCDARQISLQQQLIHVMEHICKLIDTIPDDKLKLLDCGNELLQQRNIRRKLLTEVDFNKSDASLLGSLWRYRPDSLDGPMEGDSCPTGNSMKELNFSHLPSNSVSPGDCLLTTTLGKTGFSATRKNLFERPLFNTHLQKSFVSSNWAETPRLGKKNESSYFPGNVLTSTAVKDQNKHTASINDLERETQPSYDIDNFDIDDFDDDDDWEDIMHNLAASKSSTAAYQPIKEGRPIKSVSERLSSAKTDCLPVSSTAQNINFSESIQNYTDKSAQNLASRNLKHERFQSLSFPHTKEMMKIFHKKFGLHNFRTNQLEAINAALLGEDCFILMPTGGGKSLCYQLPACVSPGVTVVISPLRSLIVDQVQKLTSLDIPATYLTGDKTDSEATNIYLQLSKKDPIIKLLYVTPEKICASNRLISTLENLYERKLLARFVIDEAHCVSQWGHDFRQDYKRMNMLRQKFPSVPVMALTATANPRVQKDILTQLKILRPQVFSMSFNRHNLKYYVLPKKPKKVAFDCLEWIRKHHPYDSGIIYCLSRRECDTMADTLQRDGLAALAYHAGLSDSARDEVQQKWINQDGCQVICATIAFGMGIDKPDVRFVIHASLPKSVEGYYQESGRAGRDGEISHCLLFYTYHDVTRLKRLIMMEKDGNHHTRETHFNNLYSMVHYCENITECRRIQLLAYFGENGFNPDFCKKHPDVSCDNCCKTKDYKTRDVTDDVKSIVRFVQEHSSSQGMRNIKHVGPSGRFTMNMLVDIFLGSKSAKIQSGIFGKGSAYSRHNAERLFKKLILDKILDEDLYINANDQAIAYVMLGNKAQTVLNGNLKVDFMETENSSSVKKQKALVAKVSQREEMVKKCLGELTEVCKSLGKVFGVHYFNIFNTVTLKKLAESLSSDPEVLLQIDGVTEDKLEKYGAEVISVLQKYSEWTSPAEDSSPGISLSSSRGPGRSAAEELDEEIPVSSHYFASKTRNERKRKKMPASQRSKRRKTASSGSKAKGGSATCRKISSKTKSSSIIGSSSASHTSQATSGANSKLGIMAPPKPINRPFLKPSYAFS", "assay": "qHTS for Inhibitors of Bloom's syndrome helicase (BLM): Helicase ATPase Orthogonal Confirmatory Assay for SAR", "details": "purified BLM helicase ATPase activity assay; series mostly up to 57.1 µM", "how_it_was_run": "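Purified BLM (2 nM) in Tris-HCl pH 8.0 with MgCl2, DTT, Tween-20, preincubated 15 min with compound. Reaction with 200 nM ssDNA and 100 uM ATP ran 15 min; ADP-Glo luminescence, four-parameter Hill fit.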", "values": [
      {"smiles": "O=C(Nc1ccc(Cl)c(Cl)c1)N1CCN(c2ccncc2)CC1", "Potency": "inactive"},
      {"smiles": "O=C(Nc1ccc2ccccc2c1)Nc1nnc(-c2ccccc2)s1", "Potency": "inactive"},
      {"smiles": "N/C(=N\\c1nnc(-c2ccncc2)s1)Nc1ccc(F)c(C(F)(F)F)c1", "Potency": "inactive and 20.4 µM (active)"},
      {"smiles": "CC(C)(C)NC(=O)Nc1nnc(-c2ccncc2)s1", "Potency": "inactive"},
      {"smiles": "O=S(=O)(Cc1ccc(Cl)c(Cl)c1)Nc1nnc(-c2ccncc2)s1", "Potency": "inactive"},
      {"smiles": "O=C(Nc1ccc2ccccc2c1)Nc1nnc(-c2ccc(O)cc2)s1", "Potency": "inactive"},
      {"smiles": "O=C(Nc1ccc(Cl)c(Cl)c1)Nc1nnc(C2CCCCC2)s1", "Potency": "inactive"},
      {"smiles": "CC(C)(C)c1ccc(-c2nnc(NC(=O)Nc3ccc4ccccc4c3)s2)cc1", "Potency": "inactive"},
      {"smiles": "Cc1ccccc1-c1nnc(NC(=O)Nc2ccc3ccccc3c2)s1", "Potency": "inactive"},
      {"smiles": "O=C(Nc1ccc(Cl)c(Cl)c1)Nc1nnc(NC2CCNCC2)s1", "Potency": "inactive"},
      {"smiles": "CN(C(=O)Nc1ccc2ccccc2c1)c1nnc(-c2ccncc2)s1", "Potency": "inactive"},
      {"smiles": "O=C(Nc1ccc(Cl)c(Cl)c1)Nc1ccc(-c2ccncc2)s1", "Potency": "inactive"},
      {"smiles": "Cc1cc(NC(=O)Nc2nnc(-c3ccncc3)s2)ccc1F", "Potency": "inactive"},
      {"smiles": "S=C(Nc1ccc(Cl)c(Cl)c1)Nc1nnc(-c2ccncc2)s1", "Potency": "2.64 µM (active)"},
      {"smiles": "O=C(Nc1ccc(F)c(C(F)(F)F)c1)Nc1nnc(-c2ccncc2)s1", "Potency": "inactive"},
      {"smiles": "Cc1ccc(-c2nnc(NC(=O)Nc3ccc4ccccc4c3)s2)cc1", "Potency": "inactive"},
      {"smiles": "O=C(Nc1ccc(Cl)c(Cl)c1)Nc1nnc(-c2ccncc2)o1", "Potency": "inactive"},
      {"smiles": "O=C(Nc1cc(F)cc(F)c1)Nc1nnc(-c2ccncc2)s1", "Potency": "inactive"}
    ]}
  ]
}
